The values that follow come from PubChem BioAssay (EPA / NIEHS).

Records with an inconclusive call do not appear. Where a structure was tested more than once in an assay, its records may differ in their call. Active and inactive are the calls of the source. Rule for the calls: active = hit-call score of the fitted dose curve at least 0.9, where 1 is the maximum; inconclusive = response in the unintended direction; inactive = score below 0.9.

Assay [1] can be described thus: ATG_XTT_Cytotoxicity: Cytotoxicity Assessment in the Attagene TRANS-FACTORIAL HepG2 Assay (AID 2283584).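 For AC50: cells exposed to compound for 24 h before reading; active means loss of viability signal versus DMSO baseline.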 The method, boiled down: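 Viability endpoint from XTT after 24 h chemical exposure of reporter-transfected human HepG2 liver cells; signal loss fitted relative to DMSO negative control.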
Assay [2] in a line: TOX21_p53_BLA_p2_viability: Viability Assessment in the Tox21 HCT-116 p53 Agonism Beta-lactamase Assay, Phase 2 (AID 2283591).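 Note: compound exposure lasted 16 h at 37 °C; actives lower the ATP signal meaning cytotoxicity.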 A digest of the protocol: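 HCT-116 p53-bla cells (4000/well) rested 5 h at 37C, then received compounds in DMSO (217-fold dilution) for 16 h at 37C, 5% CO2. After the CCF4 read, CellTiter-Glo was added; ATP luminescence was read after 30 min at room temperature.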

Assay [3] has as its target Cellular tumor antigen p53 (Homo sapiens) (UniProt P04637). Briefly: TOX21_p53_BLA_p2_ratio: Tox21 HCT-116 p53 Agonism Beta-lactamase Assay, Ratio, Phase 2 (AID 2283592). The method, boiled down:
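Read-out is the blue/green (460/530 nm, 405 nm excitation) ratio after 2 h CCF4-AM loading, fitted as gain versus DMSO. Compounds, pinned at 217-fold dilution from DMSO stocks, stayed 16 h on HCT-116 beta-lactamase reporter cells seeded 5 h earlier.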

For assay [4] the target is unchanged. Briefly: TOX21_p53_BLA_p3_ratio: Tox21 HCT-116 p53 Agonism Beta-lactamase Assay, Ratio, Phase 3 (AID 2283596). A digest of the protocol: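 Cells were seeded at 4000/well, rested 5 h at 37C, then dosed with DMSO compound solutions (217-fold dilution) for 16 h. CCF4-AM substrate was loaded for 2 h at room temperature, and the 460/530 nm emission ratio was fitted for gain of signal versus DMSO.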

Assay [5] can be described thus: TOX21_p53_BLA_p4_viability: Viability Assessment in the Tox21 HCT-116 p53 Agonism Beta-lactamase Assay, Phase 4 (AID 2283597).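 Note: hits lower the luminescence signal meaning cytotoxicity.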 The method, boiled down:
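Cytotoxicity as reduced cellular ATP (CellTiter-Glo luminescence, 30 min room temperature), measured in the same wells following the CCF4 FRET p53 reading. Human HCT-116 cells received compounds in DMSO (217-fold dilution) for 16 h.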

Assay [6] can be described thus: TOX21_p53_BLA_p5_viability: Viability Assessment in the Tox21 HCT-116 p53 Agonism Beta-lactamase Assay, Phase 5 (AID 2283600). The method, boiled down: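 Viability came from CellTiter-Glo ATP luminescence, read after 30 min at room temperature. Before this, HCT-116 p53-bla cells (4000/well) had 16 hours of compound exposure at 37C, with DMSO stocks diluted 217-fold on transfer.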

In assay [7] the target is Cellular tumor antigen p53 (Homo sapiens) (UniProt P04637). Briefly: TOX21_p53_BLA_p4_ratio: Tox21 HCT-116 p53 Agonism Beta-lactamase Assay, Ratio, Phase 4 (AID 2283601). A digest of the protocol: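 HCT116 cells carrying an inducible beta-lactamase reporter were plated at 4000 cells/well, rested 5 h, then exposed to compounds in DMSO (217-fold dilution) for 16 h at 37C. CCF4-AM substrate was loaded 2 h at room temperature; 460/530 nm emission ratio scored gain-of-signal versus DMSO.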
Cellular tumor antigen p53 (Homo sapiens), sequence (P04637 whole entry, looked up): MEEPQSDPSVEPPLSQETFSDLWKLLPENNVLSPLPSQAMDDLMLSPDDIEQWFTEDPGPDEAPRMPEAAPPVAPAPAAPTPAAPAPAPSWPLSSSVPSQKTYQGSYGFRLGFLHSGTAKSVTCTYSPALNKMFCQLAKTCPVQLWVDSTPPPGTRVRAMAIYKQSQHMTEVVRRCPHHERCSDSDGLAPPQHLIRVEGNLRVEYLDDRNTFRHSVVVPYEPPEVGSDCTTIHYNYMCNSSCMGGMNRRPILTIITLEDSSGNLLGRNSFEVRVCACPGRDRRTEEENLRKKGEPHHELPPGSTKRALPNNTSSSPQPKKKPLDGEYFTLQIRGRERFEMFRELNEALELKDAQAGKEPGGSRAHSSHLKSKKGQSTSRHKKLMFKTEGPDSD

Assay [8] in a line: TOX21_p53_BLA_p3_viability: Viability Assessment in the Tox21 HCT-116 p53 Agonism Beta-lactamase Assay, Phase 3 (AID 2283593).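 Note: cells exposed to compound for 16 h before reading.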 The method, boiled down:
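HCT-116 cells (4000/well) rested 5 h at 37C, then got DMSO compounds by pin tool (217-fold dilution) for 16 h at 37C, 5% CO2. After the bla read, CellTiter-Glo was added and luminescence read at 30 min, room temperature.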

The target in assay [9] is Cellular tumor antigen p53 (Homo sapiens) (UniProt P04637). In words: TOX21_p53_BLA_p5_ratio: Tox21 HCT-116 p53 Agonism Beta-lactamase Assay, Ratio, Phase 5 (AID 2283599). A digest of the protocol:
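HCT-116 cells carrying a p53-inducible beta-lactamase reporter were seeded at 4000 cells/well and dosed after 5 h with compound in DMSO (217-fold dilution). After 16 h at 37C, CCF4-AM substrate was added for 2 h, and the 460/530 nm emission ratio was scored as gain-of-signal versus DMSO.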

On to `CC(C)(C)C1CCC(O)CC1` (centres undefined), for which the molecule was classed as inactive in [1], in [2], in assay [3], in [4], in [5] and in [6]. For the same molecule, in assay [7], the outcome was inactive.

With `CCC(=O)OCC=Cc1ccccc1`, the result in assay [1] was inactive.

As to `O=Cc1ccccc1O`, the molecule was classed as inactive in [1], in assay [2], in assay [3], in [8], in [4] and in [5]. Also, the result in [9] and in [6] was inactive.

As to `O=S1(=O)CC(Cl)(Cl)C(Cl)(Cl)C1`, the AC50 in assay [1] is 26 µM (active); in assay [2] it was 7.38 µM (active); in [4] it was 47.6 µM (active); in assay [5] it was 9.34 µM (active); in assay [9], 39.4 µM (active); in assay [6], 6.87 µM (active). Further, the AC50 in assay [7] was 39 µM (active). Further, the result in assay [3] was inactive.

As for `CCOC(=O)CC1(C)OCC(C)O1` (centres undefined), the outcome in assay [1], in assay [2], in [3], in assay [8], in assay [9] and in [6] was inactive.

Regarding `CCCCCCCCOC(=O)c1ccc(O)cc1`, in assay [1], the concentration at half-maximal activity (AC50) is 100 µM (active) and the call was inactive.

For the molecule `COc1ccc2[nH]cc(CCNC(C)=O)c2c1`, the outcome in assay [1], in assay [2], in assay [3], in [8], in assay [4] and in assay [5] was inactive. For the same molecule, the outcome in [9], in [6] and in assay [7] was inactive.

As to `CCCCCCCCSCc1cc(C)c(O)c(CSCCCCCCCC)c1`, in assay [1], the outcome was inactive.

On to `CC(C)OB(OC(C)C)OC(C)C`, for which the result in assay [1], in assay [2], in assay [3], in [4], in assay [5] and in [6] was inactive.

With `Cc1ccc(C(C)(C)O)cc1`, the result in assay [1], in assay [2], in assay [3], in assay [9], in [6] and in [7] was inactive.

On to `CCCCC(CC)COCCO` (centres undefined), for which the molecule was classed as inactive in assay [1], in assay [2], in assay [3], in assay [4], in assay [9] and in [7].

In the case of `O=c1cc(-c2ccc(O)cc2)oc2cc(O)cc(O)c12`, the molecule was called inactive in assay [1], in assay [2], in assay [4], in assay [5], in [9] and in [6]. Besides, the result in [7] was inactive. The AC50 in [4] was 14.6 µM (active); in assay [7], 13.4 µM (active).

Turning to `C=CCOCC(O)CO` (centres undefined), the molecule was classed as inactive in assay [1], in assay [2], in assay [8], in assay [4], in [9] and in assay [7].

On to `CCCCCCCCCCCCOCCOS(=O)(=O)O`, for which the half-maximal activity concentration (AC50) was 154 µM (active) in [1] and 60.4 µM (active) in assay [5]. Moreover, the molecule was classed as inactive in assay [2], in assay [8], in assay [9], in [6] and in assay [7].

Regarding `CC(=O)CC(=O)N(C)C`, the molecule was called inactive in assay [1], in [2], in assay [4], in assay [5], in assay [9] and in [7].

In the case of `C=C(C)CCCC(C)CCO` (centres undefined), the outcome in assay [1], in assay [2], in assay [8], in assay [5] and in assay [9] was inactive.

In the case of `CCCc1ccc(O)cc1`, the call in assay [1], in assay [2], in assay [3], in [5], in assay [9] and in assay [7] was inactive.

As to `c1coc(CNc2ncnc3nc[nH]c23)c1`, the result in [1], in [2], in assay [8], in assay [5], in [9] and in assay [6] was inactive. For the same molecule, the result in assay [7] was inactive.

In the case of `CC1=CC(O)CC(C)(C)C1` (centres undefined), the result in assay [1], in assay [2], in [3], in [6] and in assay [7] was inactive.

`CCc1cccc(O)c1`: the result in assay [1], in assay [2], in [4], in assay [5], in assay [9] and in assay [6] was inactive. In addition, the outcome in assay [7] was inactive.

`CC(=O)OC(C)(C)C1CC=C(C)CC1` (centres undefined): the molecule was classed as inactive in [1], in assay [2], in assay [4], in assay [9], in assay [6] and in assay [7].

On to `CC(C)CCOC(=O)CC(C)C`, for which the outcome in assay [1], in assay [2], in [8], in [4], in assay [9] and in [7] was inactive.

For the molecule `FC(F)(F)c1ccc(Cl)c(Cl)c1`, the call in [1], in [2], in assay [8], in assay [4], in [5] and in [9] was inactive. The molecule was called inactive in assay [6] and in [7].

`O=C(O)c1cccc(Cl)n1`: the call in assay [1], in assay [2] and in assay [6] was inactive.

For `CCCCCCOc1ccc(O)cc1`, the molecule was called inactive in [1], in assay [8] and in assay [6]. The AC50 in assay [2] was 45.6 µM (active); in [4], 36.3 µM (active); in assay [5], 65 µM (active); in [9] it was 52.4 µM (active); in assay [7] it was 72.5 µM (active).

Turning to `CCOC(=O)COC(=O)c1ccccc1C(=O)OCC`, the outcome in [1], in assay [2], in assay [5], in assay [9] and in assay [7] was inactive.

What is called AC50 is the concentration at which the activity in the assay is half-maximal.
